Read-out in experiment [1]: Urokinase-type plasminogen activator receptor (uPAR), PLAUR (gene 5329)
As to the kind of experiment: BSK_4H_uPAR: BioMAP Diversity Plus: 4H Assay for Urokinase-type plasminogen activator receptor (uPAR) Biomarker Activity (AID 2283030). To be noted: primary human endothelial cells (HUVEC); actives raise or lower the signal. An outline of the steps:
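Primary human umbilical vein endothelial cells were exposed to chemical for 24 h before cell-surface uPAR was quantified by ELISA. Activity was fitted bidirectionally against the DMSO negative control baseline.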

Read-out in experiment [2]: Human Leukocyte Antigen - DR isotype (HLADR), HLA-DRA (gene 3122)
As to the kind of experiment: BSK_BE3C_HLADR: BioMAP Diversity Plus: BE3C Assay for Human Leukocyte Antigen - DR isotype (HLADR) Biomarker Activity (AID 2283032). The settings on record: primary human bronchial epithelial cells; actives raise or lower the signal. An outline of the steps: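 Primary human bronchial epithelial cells (BE3C); 24 h chemical exposure; HLA-DR by ELISA; bidirectional curve fit vs DMSO baseline.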

Read-out in experiment [3]: Interferon-gamma inducible Protein 10 (IP10), CXCL10 (gene 3627)
The experiment can be described thus: BSK_BE3C_IP10: BioMAP Diversity Plus: BE3C Assay for Interferon-gamma inducible Protein 10 (IP10) Biomarker Activity (AID 2283034). To be noted: primary human bronchial epithelial cells; actives raise or lower the signal. An outline of the steps: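 ELISA readout of IP-10 in BE3C system: primary human bronchial epithelial cells, 24 h post-dosing; bidirectional curve fit vs DMSO baseline.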

Read-out in experiment [4]: Transforming growth factor beta 1 (TGFb1), TGFB1 (gene 7040)
The experiment can be described thus: BSK_BE3C_TGFb1: BioMAP Diversity Plus: BE3C Assay for Transforming growth factor beta 1 (TGFb1) Biomarker Activity (AID 2283036;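 as to outcome: TGF-b1 protein level measured by ELISA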). The settings on record: primary human bronchial epithelial cells; actives raise or lower the signal. In a few lines: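 Read-out: ELISA for TGF-b1 in primary human bronchial epithelial cultures, 24 h post-dose. Bidirectional curve fitting vs DMSO control; gain or loss of signal both scored.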

Read-out in experiment [5]: Plasminogen activator inhibitor-1 (PAI1), SERPINE1 (gene 5054)
The experiment can be described thus: BSK_BE3C_PAI1: BioMAP Diversity Plus: BE3C Assay for Plasminogen activator inhibitor-1 (PAI1) Biomarker Activity (AID 2283037). To be noted: primary human bronchial epithelial cells; actives raise or lower the signal. An outline of the steps:
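ELISA read-out of PAI-1 from human bronchial epithelial primary cells, 24 h post-dosing; bidirectional curve fit vs DMSO baseline, gain or loss of signal scored.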

Read-out in experiment [6]: urokinase plasminogen activator (uPA), PLAU (gene 5328)
The experiment can be described thus: BSK_BE3C_uPA: BioMAP Diversity Plus: BE3C Assay for urokinase plasminogen activator (uPA) Biomarker Activity (AID 2283038).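 As to outcome: uPA protein level quantified by ELISA in cell cultures; uPA read one day after compound addition.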 The settings on record: primary human bronchial epithelial cells; actives raise or lower the signal. An outline of the steps:
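Human primary bronchial epithelial cells were exposed to chemical for 24 h, then uPA levels were measured by ELISA. Responses were fitted bidirectionally against DMSO as negative control and baseline. Parallel SRB staining of total protein gauged overt cytotoxicity.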

Read-out in experiment [7]: Urokinase-type plasminogen activator receptor (uPAR), PLAUR (gene 5329)
The experiment can be described thus: BSK_BE3C_uPAR: BioMAP Diversity Plus: BE3C Assay for Urokinase-type plasminogen activator receptor (uPAR) Biomarker Activity (AID 2283039).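 As to outcome: cells exposed to compound for one day before measurement.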 To be noted: primary human bronchial epithelial cells; actives raise or lower the signal. In a few lines:
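ELISA readout of uPAR on human lung primary bronchial epithelial cells, 24 h post-dosing. Bidirectional curve fit relative to DMSO vehicle baseline; gain or loss of signal both scored.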

Read-out in experiment [8]: Interleukin-6 (IL6), IL6 (gene 3569)
The experiment can be described thus: BSK_CASM3C_IL6: BioMAP Diversity Plus: CASM3C Assay for Interleukin-6 (IL6) Biomarker Activity for (AID 2283040). The settings on record: primary human coronary artery smooth muscle cells; actives raise or lower the signal.

Read-out in experiment [9]: Tissue plasminogen activator (tPA), PLAT (gene 5327)
The experiment can be described thus: BSK_BE3C_tPA: BioMAP Diversity Plus: BE3C Assay for Tissue plasminogen activator (tPA) Biomarker Activity (AID 2283041).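 As to outcome: tPA level quantified by ELISA one day after compound addition.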 The settings on record: primary human bronchial epithelial cells; actives raise or lower the signal. In a few lines: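 ELISA read-out of tPA on human primary bronchial epithelial cells, 24 h post-dosing; bidirectional fit vs DMSO negative control/baseline.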

Read-out in experiment [10]: Interleukin-8 (IL8), CXCL8 (gene 3576)
The experiment can be described thus: BSK_CASM3C_IL8: BioMAP Diversity Plus: CASM3C Assay for Interleukin-8 (IL8) Biomarker Activity (AID 2283042).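 Also: IL-8 protein level quantified by ELISA.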 The settings on record: primary human coronary artery smooth muscle cells; actives raise or lower the signal.

Read-out in experiment [11]: Human Leukocyte Antigen - DR isotype (HLADR), HLA-DRA (gene 3122)
The experiment can be described thus: BSK_CASM3C_HLADR: BioMAP Diversity Plus: CASM3C Assay for Human Leukocyte Antigen - DR isotype (HLADR) Biomarker Activity (AID 2283043).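 Also: cell-surface HLA-DR protein level quantified by ELISA.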 To be noted: primary human coronary artery smooth muscle cells; actives raise or lower the signal.

Read-out in experiment [12]: Macrophage colony-stimulating factor (MCSF), CSF1 (gene 1435)
The experiment can be described thus: BSK_CASM3C_MCSF: BioMAP Diversity Plus: CASM3C Assay for Macrophage colony-stimulating factor (MCSF) Biomarker Activity (AID 2283044).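 Also: M-CSF protein amount quantified by ELISA after 24 h exposure.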 To be noted: primary human coronary artery smooth muscle cells; actives raise or lower the signal.

Read-out in experiment [13]: Low-density lipoprotein receptor (LDLR), LDLR (gene 3949)
The experiment can be described thus: BSK_CASM3C_LDLR: BioMAP Diversity Plus: CASM3C Assay for Low-density lipoprotein receptor (LDLR) Biomarker Activity (AID 2283045).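 Also: LDLR protein level on the cell surface quantified by ELISA.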 To be noted: primary human coronary artery smooth muscle cells; actives raise or lower the signal.

Read-out in experiment [14]: Monocyte Chemoattractant Protein-1 (MCP1), CCL2 (gene 6347)
The experiment can be described thus: BSK_CASM3C_MCP1: BioMAP Diversity Plus: CASM3C Assay for Monocyte Chemoattractant Protein-1 (MCP1) Biomarker Activity (AID 2283046).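 Also: MCP-1 level quantified by ELISA 24 h after dosing.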 To be noted: primary human coronary artery smooth muscle cells; actives raise or lower the signal.

A short description of experiment [15]: BSK_CASM3C_Proliferation: Cell Proliferation Assessment in the BioMAP Diversity Plus: CASM3C Assay (AID 2283047).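 Also: sulforhodamine B total protein stain as relative cell number at 560 nm; sub-confluent cells exposed 48 h before staining; fitted both ways against DMSO so gain or loss of cell number.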 To be noted: primary human coronary artery smooth muscle cells.
Read-out in experiment [16]: Monokine induced gamma interferon (MIG), CXCL9 (gene 4283)
As to the kind of experiment: BSK_CASM3C_MIG: BioMAP Diversity Plus: CASM3C Assay for Monokine induced gamma interferon (MIG) Biomarker Activity (AID 2283048). To be noted: primary human coronary artery smooth muscle cells; actives raise or lower the signal.

Read-out in experiment [17]: serum amyloid A (SAA), SAA1 (gene 6288)
As to the kind of experiment: BSK_CASM3C_SAA: BioMAP Diversity Plus: CASM3C Assay for serum amyloid A (SAA) Biomarker Activity (AID 2283049).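 Also: SAA protein level quantified by ELISA.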 The settings on record: primary human coronary artery smooth muscle cells; actives raise or lower the signal.

Read-out in experiment [18]: Vascular cell adhesion molecule 1 (VCAM1), VCAM1 (gene 7412)
The experiment can be described thus: BSK_4H_VCAM1: BioMAP Diversity Plus: 4H Assay for Vascular cell adhesion molecule 1 (VCAM1) Biomarker Activity (AID 2283033).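 As to outcome: cell-surface VCAM-1 protein measured by ELISA.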 The settings on record: primary human endothelial cells (HUVEC); actives raise or lower the signal. In a few lines:
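HUVEC, 24 h post-dose; VCAM-1 by ELISA. Bidirectional curve fit vs DMSO baseline. Parallel SRB total-protein stain (0.1% SRB after 10% TCA fixation, 560 nm) for cytotoxicity.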

Read-out in experiment [19]: Monokine induced gamma interferon (MIG), CXCL9 (gene 4283)
As to the kind of experiment: BSK_BE3C_MIG: BioMAP Diversity Plus: BE3C Assay for Monokine induced gamma interferon (MIG) Biomarker Activity (AID 2283035).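 As to outcome: MIG protein measured by ELISA in BE3C cultures after 24 h of dosing.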 The settings on record: primary human bronchial epithelial cells; actives raise or lower the signal. An outline of the steps:
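hu bronchial epithelial 1° cells, 24 h cpd; MIG by ELISA; bidirectional fit, DMSO = baseline.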

Several values for one entry are separate records, joined by “and”; a condition that tells them apart may be missing. Equal entries are not always repeated. A structure can be active in one record and inactive in another. Activity calls are given as the source filed them. The calls were made as follows: active = hit-call score of the fitted dose curve at least 0.9, where 1 is the maximum; inactive = score below 0.9.

The record followed here is PubChem BioAssay (EPA / NIEHS).

Regarding `COP(=S)(OC)Oc1nc(Cl)c(Cl)cc1Cl`, the outcome in experiment [1], in [2], in experiment [3], in [4], in experiment [5] and in experiment [6] was inactive. Moreover, the outcome in experiment [7], in [8], in experiment [9], in experiment [10], in [11] and in experiment [12] was inactive. Further, the result in [13], in experiment [14], in experiment [16] and in [17] was inactive. Moreover, the half-maximal activity concentration (AC50) in [15] was 32.1 µM (active).

For `Cc1ccc(-c2c(Cl)nc(C#N)n2S(=O)(=O)N(C)C)cc1`, the AC50 in experiment [1] was 14.7 µM (active); in experiment [18], 16.6 µM (active); in experiment [3], 6.57 µM (active); in experiment [5] it was 3.97 µM (active). Besides, the result in [4], in experiment [6], in experiment [7], in experiment [8], in experiment [9] and in experiment [10] was inactive. For the same compound, the result in [11], in [12], in [13], in [14], in experiment [15] and in experiment [16] was inactive. Also, the result in experiment [17] was inactive.

As for `COC(=O)C(C)Oc1ccc(Oc2ccc(Cl)cc2Cl)cc1` (configuration not stated), the outcome in [1], in [18], in [3], in [19], in experiment [4] and in experiment [5] was inactive. Besides, the outcome in experiment [6], in experiment [7], in [8], in experiment [9], in experiment [10] and in experiment [11] was inactive. Also, the result in experiment [12], in experiment [13], in [14], in [15], in experiment [16] and in experiment [17] was inactive. The AC50 is 32.5 µM (active) in [5] and 32.6 µM (active) in [8].

As for `CCCCNC(=O)OCC#CI`, the AC50 in experiment [1] was 27.9 µM (active) and 25.8 µM (active); in [18], 25.1 µM (active) and 21.8 µM (active); in experiment [3], 34 µM (active) and 31.1 µM (active); in experiment [19] it was 37 µM (active) and 31.3 µM (active); in experiment [4], 31.2 µM (active) and 32.1 µM (active); in [5], 30.1 µM (active). For the same compound, the AC50 in [6] was 32 µM (active) and 30.6 µM (active); in experiment [7], 30 µM (active) and 30.4 µM (active); in experiment [8] it was 32.3 µM (active) and 36.3 µM (active); in [9], 30 µM (active); in experiment [10], 36.6 µM (active); in experiment [11], 30.8 µM (active) and 24.6 µM (active). Besides, the AC50 in experiment [12] is 26.4 µM (active) and 15.8 µM (active); in [14] it was 20.8 µM (active) and 24.5 µM (active); in [15], 6.91 µM (active) and 7.15 µM (active); in experiment [16], 29.5 µM (active) and 28.7 µM (active); in [17] it was 14.8 µM (active) and 14.3 µM (active). The result in experiment [9] and in experiment [13] was inactive.

As to `Cc1cc(Cl)ccc1OCC(=O)O`, the result in experiment [1], in experiment [18], in [3], in experiment [4], in experiment [5] and in experiment [6] was inactive. Moreover, the result in experiment [7], in experiment [8], in experiment [9], in experiment [10], in experiment [11] and in experiment [12] was inactive. The outcome in experiment [13], in [14], in experiment [15], in experiment [16] and in [17] was inactive.

Take `CCOC(=O)C(Cl)Cc1cc(-n2nc(C)n(C(F)F)c2=O)c(F)cc1Cl` (configuration not stated): the result in experiment [1], in [18], in experiment [3], in [4], in experiment [5] and in [6] was inactive. For the same compound, the result in experiment [7], in [8], in [9], in experiment [10], in experiment [11] and in [12] was inactive. For the same compound, the result in [13], in [14], in experiment [15], in experiment [16] and in [17] was inactive.
